{"source": "PubChem BioAssay (NCATS)", "note": "Records with an inconclusive call do not appear. Values without a mark were called inactive. Activity calls are given as the source filed them. Calls come from the whole dose curve; as a rule, active = well fitted inhibition curve with a large enough effect; inconclusive = small, poorly fitted or top-dose-only effect; inactive = flat fitted curve, though single readings scatter. Peptide text beside a SMILES is read from it. Potency is the fitted concentration of half-maximal effect.", "data": [{"system": "CP268", "assay": "qHTS profiling for inhibitors of Plasmodium falciparum proliferation (AID 504749); note: nearly all actives have a fitted effect of over 60% in size;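 for activity, negative = inhibition: 0% = DMSO vehicle and full inhibition = artemisinin control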", "conditions": "P. falciparum in erythrocytes, SYBR Green DNA, 72 h; series mostly up to 28.7 µM; activity, negative = inhibition: at the top concentration", "summary_of_the_method": "(§1)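 Three-day growth assay of blood-stage parasites in erythrocytes (0.3% parasitemia, 2.5% hematocrit) at 37 C, 5% CO2, quantified by SYBR Green DNA staining after overnight detergent lysis.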", "values": [{"compound": "C=C1C(=CC=C2CCC[C@@]3(C)[C@@H]2CC[C@H]3[C@H](C)CCCC(C)C)C[C@@H](O)C[C@@H]1O", "activity, negative = inhibition": "1.72%"}, {"compound": "O=C1C(=O)c2ncccc2-c2cccnc21", "Potency": "1510 nM (active)"}, {"compound": "O=CCCCC=O", "activity, negative = inhibition": "1.91%"}, {"compound": "CCCCC(C)(O)C/C=C/[C@H]1[C@H](O)CC(=O)[C@@H]1CCCCCCC(=O)OC", "note": "(stereo not given in full)", "activity, negative = inhibition": "-3.93%"}, {"compound": "CC(C)(C)C(=O)OCOC(=O)[C@@H]1N2C(=O)[C@@H](N=CN3CCCCCC3)[C@H]2SC1(C)C", "activity, negative = inhibition": "-1.69% [at 12.8 µM]"}, {"compound": "C[C@]12CCC(=O)C=C1CC[C@@H]1[C@@H]2[C@@H](O)C[C@@]2(C)[C@H]1CC[C@]2(O)C(=O)COP(=O)(O)O", "activity, negative = inhibition": "6.68%"}, {"compound": "CCOc1ccc(N=Nc2ccc(N)cc2N)cc1", "activity, negative = inhibition": "-11.1%"}, {"compound": "O=C(O)CCC(=O)C(=O)O", "activity, negative = inhibition": "-1.92%"}, {"compound": "CC1=CCC(C(C)(C)O)CC1", "note": "(stereo not given)", "activity, negative = inhibition": "-0.159%"}, {"compound": "CO[C@H](C(=O)[C@@H](O)[C@@H](C)O)C1Cc2cc3cc(O[C@H]4C[C@@H](O[C@H]5C[C@@H](O)[C@H](O)[C@@H](C)O5)[C@@H](O)[C@@H](C)O4)c(C)c(O)c3c(O)c2C(=O)[C@H]1O[C@H]1C[C@@H](O[C@H]2C[C@@H](O[C@H]3C[C@](C)(O)[C@H](O)[C@@H](C)O3)[C@H](O)[C@@H](C)O2)[C@H](O)[C@@H](C)O1", "note": "(stereo not given in full)", "Potency": "1350 nM (active)"}, {"compound": "CCCCCCC(O)C/C=C/CCCCCCCC(=O)O", "note": "(stereo not given)", "activity, negative = inhibition": "5.96%"}, {"compound": "Cc1ccccc1OCC(O)CNCCOc1ccc(C(N)=O)cc1", "note": "(stereo not given)", "activity, negative = inhibition": "1.22%"}, {"compound": "IC(I)I", "activity, negative = inhibition": "-8.63%"}, {"compound": "COC(F)(F)C(Cl)Cl", "activity, negative = inhibition": "-1.12%"}, {"compound": "Nc1c(N=Nc2ccc(-c3ccc(N=Nc4cc(S(=O)(=O)O)c5ccccc5c4N)cc3)cc2)cc(S(=O)(=O)O)c2ccccc12", "activity, negative = inhibition": "-6.81%"}, {"compound": "Cc1cc(C(=O)NNCc2ccccc2)no1", "activity, negative = inhibition": "-0.989% [at 12.8 µM]"}, {"compound": "CC1(C)C(C=C(Cl)Cl)C1C(=O)OCc1cccc(Oc2ccccc2)c1", "note": "(stereo not given)", "activity, negative = inhibition": "1.12%"}, {"compound": "CCOC(C)=O", "activity, negative = inhibition": "-2.89%"}, {"compound": "Cc1c(C)c2c(c(C)c1O)CC[C@@](C)(CCC[C@@H](C)CCC[C@@H](C)CCCC(C)C)O2", "activity, negative = inhibition": "-0.923%"}, {"compound": "CCCCCCCC(=O)O", "activity, negative = inhibition": "0.488%"}, {"compound": "CC1(C)S[C@@H]2[C@H](NC(=O)[C@@H](NC(=O)N3CCNC3=O)c3ccccc3)C(=O)N2[C@H]1C(=O)O", "activity, negative = inhibition": "-2.15% [at 12.8 µM]"}, {"compound": "O=C(COc1ccc(Cl)cc1)OCCNC12CC3CC(CC(C3)C1)C2", "activity, negative = inhibition": "-2.73%"}, {"compound": "O=C(O)c1cc(=O)c2c3nc4ccccc4oc-3cc(=O)c2[nH]1", "activity, negative = inhibition": "-23.8%"}, {"compound": "C[C@]12O[C@H](C[C@]1(O)CO)n1c3ccccc3c3c4c(c5c6ccccc6n2c5c31)CNC4=O", "Potency": "536 nM (active)"}, {"compound": "C[C@@H]1CCC2[C@@H](C)[C@@H](O)O[C@@H]3O[C@@]4(C)CC[C@@H]1[C@@]23OO4", "note": "(stereo not given in full)", "Potency": "3.8 nM (active)"}, {"compound": "CC(=O)N[C@@H](CC(=O)O)C(=O)N[C@@H](CCC(=O)O)C(=O)O", "note": "(Ac-Asp-Glu-OH)", "activity, negative = inhibition": "-2.63%"}, {"compound": "COCC(=O)Nc1cc(Sc2ccccc2)ccc1N=C(NC(=O)OC)NC(=O)OC", "activity, negative = inhibition": "-6.53%"}, {"compound": "Nc1c(Br)cc(Br)cc1CNC1CCC(O)CC1", "note": "(stereo not given)", "activity, negative = inhibition": "-5.27%"}, {"compound": "NC(=O)c1ncn(C2OC(CO)C(O)C2O)n1", "note": "(stereo not given)", "activity, negative = inhibition": "-4.3%"}, {"compound": "COc1ccc2c3c1O[C@H]1C[C@@H](O)C=C[C@@]31CCN(C)C2", "activity, negative = inhibition": "-0.0328%"}]}, {"system": "CP269", "assay": "qHTS profiling for inhibitors of Plasmodium falciparum proliferation (AID 504749)", "conditions": "P. falciparum in erythrocytes, SYBR Green DNA, 72 h; series mostly up to 28.7 µM; activity, negative = inhibition: at the top concentration", "summary_of_the_method": "as §1", "values": [{"compound": "C=C1C(=CC=C2CCC[C@@]3(C)[C@@H]2CC[C@H]3[C@H](C)CCCC(C)C)C[C@@H](O)C[C@@H]1O", "activity, negative = inhibition": "-10.6%"}, {"compound": "O=C1C(=O)c2ncccc2-c2cccnc21", "Potency": "1200 nM (active)"}, {"compound": "O=CCCCC=O", "activity, negative = inhibition": "-13.4%"}, {"compound": "CCCCC(C)(O)C/C=C/[C@H]1[C@H](O)CC(=O)[C@@H]1CCCCCCC(=O)OC", "note": "(stereo not given in full)", "activity, negative = inhibition": "-16.8%"}, {"compound": "CC(C)(C)C(=O)OCOC(=O)[C@@H]1N2C(=O)[C@@H](N=CN3CCCCCC3)[C@H]2SC1(C)C", "activity, negative = inhibition": "-2.61% [at 12.8 µM]"}, {"compound": "C[C@]12CCC(=O)C=C1CC[C@@H]1[C@@H]2[C@@H](O)C[C@@]2(C)[C@H]1CC[C@]2(O)C(=O)COP(=O)(O)O", "activity, negative = inhibition": "-4.71%"}, {"compound": "CCOc1ccc(N=Nc2ccc(N)cc2N)cc1", "activity, negative = inhibition": "-1.32%"}, {"compound": "O=C(O)CCC(=O)C(=O)O", "activity, negative = inhibition": "-1.65%"}, {"compound": "CC1=CCC(C(C)(C)O)CC1", "note": "(stereo not given)", "activity, negative = inhibition": "-3.42%"}, {"compound": "CO[C@H](C(=O)[C@@H](O)[C@@H](C)O)C1Cc2cc3cc(O[C@H]4C[C@@H](O[C@H]5C[C@@H](O)[C@H](O)[C@@H](C)O5)[C@@H](O)[C@@H](C)O4)c(C)c(O)c3c(O)c2C(=O)[C@H]1O[C@H]1C[C@@H](O[C@H]2C[C@@H](O[C@H]3C[C@](C)(O)[C@H](O)[C@@H](C)O3)[C@H](O)[C@@H](C)O2)[C@H](O)[C@@H](C)O1", "note": "(stereo not given in full)", "Potency": "1350 nM (active)"}, {"compound": "CCCCCCC(O)C/C=C/CCCCCCCC(=O)O", "note": "(stereo not given)", "activity, negative = inhibition": "8.44%"}, {"compound": "Cc1ccccc1OCC(O)CNCCOc1ccc(C(N)=O)cc1", "note": "(stereo not given)", "activity, negative = inhibition": "1.07%"}, {"compound": "IC(I)I", "activity, negative = inhibition": "7.96%"}, {"compound": "COC(F)(F)C(Cl)Cl", "activity, negative = inhibition": "2.65%"}, {"compound": "Nc1c(N=Nc2ccc(-c3ccc(N=Nc4cc(S(=O)(=O)O)c5ccccc5c4N)cc3)cc2)cc(S(=O)(=O)O)c2ccccc12", "activity, negative = inhibition": "-6.67%"}, {"compound": "Cc1cc(C(=O)NNCc2ccccc2)no1", "activity, negative = inhibition": "-1.3% [at 12.8 µM]"}, {"compound": "CC1(C)C(C=C(Cl)Cl)C1C(=O)OCc1cccc(Oc2ccccc2)c1", "note": "(stereo not given)", "activity, negative = inhibition": "0.774%"}, {"compound": "CCOC(C)=O", "activity, negative = inhibition": "-7.23%"}, {"compound": "Cc1c(C)c2c(c(C)c1O)CC[C@@](C)(CCC[C@@H](C)CCC[C@@H](C)CCCC(C)C)O2", "activity, negative = inhibition": "-16.3%"}, {"compound": "CCCCCCCC(=O)O", "activity, negative = inhibition": "9.59%"}, {"compound": "CC1(C)S[C@@H]2[C@H](NC(=O)[C@@H](NC(=O)N3CCNC3=O)c3ccccc3)C(=O)N2[C@H]1C(=O)O", "activity, negative = inhibition": "5.18% [at 12.8 µM]"}, {"compound": "O=C(COc1ccc(Cl)cc1)OCCNC12CC3CC(CC(C3)C1)C2", "activity, negative = inhibition": "0.393%"}, {"compound": "O=C(O)c1cc(=O)c2c3nc4ccccc4oc-3cc(=O)c2[nH]1", "activity, negative = inhibition": "-14.6%"}, {"compound": "C[C@]12O[C@H](C[C@]1(O)CO)n1c3ccccc3c3c4c(c5c6ccccc6n2c5c31)CNC4=O", "Potency": "269 nM (active)"}, {"compound": "C[C@@H]1CCC2[C@@H](C)[C@@H](O)O[C@@H]3O[C@@]4(C)CC[C@@H]1[C@@]23OO4", "note": "(stereo not given in full)", "Potency": "4.8 nM (active)"}, {"compound": "CC(=O)N[C@@H](CC(=O)O)C(=O)N[C@@H](CCC(=O)O)C(=O)O", "note": "(Ac-Asp-Glu-OH)", "activity, negative = inhibition": "-2.7%"}, {"compound": "COCC(=O)Nc1cc(Sc2ccccc2)ccc1N=C(NC(=O)OC)NC(=O)OC", "activity, negative = inhibition": "1.16%"}, {"compound": "Nc1c(Br)cc(Br)cc1CNC1CCC(O)CC1", "note": "(stereo not given)", "activity, negative = inhibition": "-14.4%"}, {"compound": "NC(=O)c1ncn(C2OC(CO)C(O)C2O)n1", "note": "(stereo not given)", "activity, negative = inhibition": "-6.78%"}, {"compound": "COc1ccc2c3c1O[C@H]1C[C@@H](O)C=C[C@@]31CCN(C)C2", "activity, negative = inhibition": "-1.91%"}]}]}
